Experimental findings from PubChem BioAssay AID1053126 (Broad Institute, 2014) are described below.

A short description of the experiment: viability loss in HEK293T kidney cells – cell-based, ATP luminescence, cherry-pick, set 6, cytotoxicity control, dose response (AID 1053126). Conditions: CellTiter-Glo ATP luminescence, 72 h; series mostly up to 26 µM.

Potency and affinity values are given separately. Activity calls are given as the source filed them.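 Rule for the calls: active = cell killing with a fitted half-effect concentration at or below twice the top valid dose; inconclusive = flat curve with 30 to 70 percent drop, or poor fit; inactive = the rest.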

Turning to `COCCNC(=S)N/N=C/c1ccc(-c2ccc([N+](=O)[O-])cc2)o1`, the call was inactive.
For `Cc1cccn2c(=O)c3cc(C(=O)NCCN4CCOCC4)c(=N)n(CCc4ccccc4)c3nc12` the value was “inactive”; for `COc1ccc(NC(=O)C2CCC(CNS(=O)(=O)c3cccs3)CC2)cc1` (stereo unspecified), “inactive”.
Regarding `COc1cc(C(c2c(C(=O)O)[nH]c3ccccc23)c2c(C(=O)O)[nH]c3ccccc23)ccc1OCc1ccccc1`, the compound was called inactive.
`CCC(=O)N1C(C(=O)NCc2ccc(OC)cc2)CSC1c1ccc(OC)cc1` (stereo unspecified): the compound was called inactive.
The value for `Cn1cccc1/C=N/NC(=O)c1sc2cc(Cl)ccc2c1Cl` was “inactive”; that for `COc1ccc(S(=O)(=O)Cc2ccc(C(=O)N3CCN(Cc4ccccc4)CC3)o2)cc1` was “inactive”; that for `CCn1c(=N)c(S(=O)(=O)c2ccccc2)cc2c(=O)n3ccccc3nc21` was “inactive”.
The value for `CSCCC1(C(=O)O)NC(c2ccccc2O)C2C(=O)N(C(C)C)C(=O)C21` (stereo unspecified) was “inactive”; that for `CCc1ccccc1S(=O)(=O)Cc1ccc(C(=O)N2CCN(c3ccccc3OC)CC2)o1` was “inactive”.
For `CCOc1ccccc1N=c1oc2cc(O)ccc2cc1C(=O)NCC1CCCO1` (stereo unspecified) the value was “inactive”; for `NC(=O)c1c(NC(=O)Cc2ccccc2)sc2c1CCN(Cc1ccccc1)C2`, “inactive”.
For the compound `O=C1c2ccccc2S(=O)(=O)c2cc(N3CCC(C(=O)N4CCCCC4)CC3)ccc21`, the result was inactive.
The value for `CCCCN1C=C(C(=O)OC)C(c2ccccc2Cl)C(C(=O)OC)=C1` was “inactive”.
The value for `O=C(C1=NN(c2ccccc2)C2C(=O)N(c3ccccc3)C(=O)C12)c1ccccc1` (stereo unspecified) was “inactive”; that for `Cc1c(Nc2c3ccccc3nc3ccccc23)c(=O)n(-c2ccccc2)n1C` was “inactive”.
For `COc1ccc(C2CC(c3ccccc3)=NN2c2ccc(C(N)=O)cc2)cc1` (stereo unspecified) the value was “inactive”; for `COc1ccc(Cn2nnnc2C(CC(C)C)N2CCC(C(N)=O)CC2)cc1` (stereo unspecified), “inactive”; for `CN(C)/C=C/C(=O)c1c(F)cccc1F`, “inactive”.
With `N#Cc1c(NCCCO)nc(NCc2ccccc2)c2c1CCN(Cc1ccccc1)C2`, the compound was called inactive.
For `CC(=O)OC[C@@H]1CN(Cc2ccccc2)C[C@H](n2cnc3c(N(C)C(C)C)ncnc32)O1` the value was “inactive”; for `O=C(NS(=O)(=O)c1ccc(Cl)s1)c1ccccc1`, “inactive”; for `CCCn1c(=N)c(S(=O)(=O)c2ccccc2)cc2c(=O)n3ccccc3nc21`, “inactive”.
The value for `CCc1nnc(NC(=O)c2ccc(-c3ccccc3F)o2)s1` was “inactive”.
For `Cc1ccc2c(c1)N(C(=O)CCC(=O)NCCCN1CCOCC1)CC(C)O2` (stereo unspecified) the value was “inactive”; for `CCC(=O)NCCCNc1nc2c(C)cccc2cc1C#N`, “inactive”; for `CCOc1ccc2nc(NCCCNC(=O)c3cc(OC)c(OC)c(OC)c3)c(C#N)cc2c1`, “inactive”.
In the case of `CSc1ccc(Cn2c(C)c(C(=O)NCCC#N)sc2=O)cc1`, the compound was called inactive.
The value for `CC(=O)c1cccc(-c2ccnc3c2CC(C(=O)NCc2ccc(F)c(F)c2)O3)c1` (stereo unspecified) was “inactive”.
The value for `Cn1cc(C(c2ccccc2OCC(=O)O)c2cn(C)c3ccccc23)c2ccccc21` was “inactive”; that for `O=C(NCc1ccc(F)cc1)C1CCCN1C(=O)Nc1cccc(F)c1` (stereo unspecified) was “inactive”.
The value for `Cc1c(C(=O)NCc2ccc3c(c2)OCCO3)sc(=O)n1Cc1ccccc1F` was “inactive”; that for `Cc1ccc(-n2nnnc2CNC(=O)C(=O)c2c[nH]c3ccccc23)cc1C` was “inactive”.
For `COc1ccccc1OCc1ccc(C(=O)N(C)c2ccccc2)o1`, the call was inactive.
The value for `O=C(O)c1ccc(N/N=C/c2ccc(-c3ccccc3Cl)o2)cc1` was “inactive”; that for `Cc1c2c(n3c(nc4ccccc43)c1C#N)N(CCN1CCOCC1)CC2` was “inactive”.
For `COc1ccccc1/C=N/Nc1nc(C)cc(=O)[nH]1` the value was “inactive”.
For `CCC(C)n1c(=N)c(C#N)cc2c(=O)n3cccc(C)c3nc21` (stereo unspecified) the value was “inactive”.
In the case of `CCOc1ccc(C2C(C#N)=C(N)Oc3cc(O)ccc32)cc1OCC` (stereo unspecified), the outcome was inactive.
For `Cc1cc(=O)oc2cc(OC(=O)c3cncc(Br)c3)ccc12` the value was “inactive”.
The value for `CCOC(=O)c1c(C)n(C)c2ccc(OCC(O)CN3CCC(C)CC3)cc12` (stereo unspecified) was “inactive”; that for `CCOC(=O)C(NC(=O)c1ccccc1)(OCC1(CC)COC1)C(F)(F)F` (stereo unspecified) was “inactive”; that for `S=c1[nH]c2ccc(Cc3ccc4[nH]c(=S)[nH]c4c3)cc2[nH]1` was “inactive”.
For `CN1CCc2c(sc(NC(=O)Cc3ccccc3)c2C#N)C1` the value was “inactive”; for `Nc1cccc2c1C(=O)N(c1ccccc1)C2=O`, “inactive”; for `Cc1c(O)ccc2cc(S(=O)(=O)c3ccccc3)c(=O)oc12`, “inactive”.
Take `Clc1cccc(CN2CCN(Cc3nc(CCc4ccccc4)no3)CC2)c1`: the call was inactive.
For `N=c1c(C(=O)NCC2CCCO2)cc2c(=O)n3ccccc3nc2n1Cc1ccc(Cl)cc1` (stereo unspecified) the value was “inactive”; for `COCCNC(=O)c1cc2c(=O)n3cccc(C)c3nc2n(Cc2ccncc2)c1=N`, “inactive”; for `CCOC(=O)c1cc2c(=O)n3ccccc3nc2n(CCCOC)c1=NC(=O)c1ccncc1`, “inactive”.
The value for `O=C(NCc1nnnn1-c1ccc(Cl)cc1)C1CC(=O)N(c2ccc(F)cc2)C1` (stereo unspecified) was “inactive”; that for `CN1CCN(c2nc3ccccn3c(=O)c2/C=C(\C#N)S(=O)(=O)c2ccccc2)CC1` was “inactive”; that for `O=C(COC(=O)c1cc(S(=O)(=O)N2CCCCC2)ccc1N1CCOCC1)c1ccccc1Cl` was “inactive”.
For `CCOC1=NN(c2ncc(C(F)(F)F)cc2Cl)C(=O)C1` the value was “inactive”.
As for `COc1cc(C(=O)NCCCNc2nc3c(C)cc(C)cc3cc2C#N)cc(OC)c1OC`, the compound was classed as inactive.
The value for `CCOCCCNc1nc2nc3ccc(C)cn3c(=O)c2cc1C(=O)NCC1CCCO1` (stereo unspecified) was “inactive”.
In the case of `O=C(c1ccc(F)cc1)C1CCN(C(=O)Nc2ccccc2Cl)CC1`, the outcome was inactive.
The value for `Cc1cccn2c(=O)c3cc(C#N)c(=NC(=O)c4cccs4)n(CC(C)C)c3nc12` was “inactive”.
The value for `CCCCCCc1cc2cc(S(=O)(=O)c3ccc(C)cc3)c(=O)oc2cc1O` was “inactive”; that for `COCCCOc1cc(NCc2ccccc2)c2ncn(C(C)C)c2c1` was “inactive”.
The value for `CCn1c2ccccc2c(=O)c2ccccc21` was “inactive”; that for `COc1ccc(C2C3=C(CC(C)(C)CC3=O)N(C)C3=C2C(=O)CC(C)(C)C3)cc1` was “inactive”.
Regarding `O=C1CCc2cc(S(=O)(=O)NC(Cc3ccccc3)C(=O)NCCC3=CCCCC3)ccc2N1` (stereo unspecified), the call was inactive.
The value for `Cc1cccn2c(=O)c(/C=C(\C#N)C(N)=O)c(Oc3ccccc3)nc12` was “inactive”; that for `CCCCn1nc(NC(=O)c2cccs2)c2cc3cc(OC)ccc3nc21` was “inactive”; that for `Cc1cc(-n2c(=O)c(C#N)cc3c(=O)n4cccc(C)c4nc32)no1` was “inactive”.
On to `COc1ccc(C2C3=C(CCCC3=O)N(CC(=O)O)C3=C2C(=O)CCC3)cc1`, for which the call was inactive.
The value for `Nc1nc(-c2cc(O)ccc2[N+](=O)[O-])cc(-c2ccccc2)c1[N+](=O)[O-]` was “inactive”; that for `Cc1cccn2c(=O)c3cc(C(N)=S)c(=N)n(CCCN4CCOCC4)c3nc12` was “inactive”.
Turning to `NC(=O)c1cc([N+](=O)[O-])ccc1NCc1cccnc1`, the call was inactive.
For `COc1cc(C(=O)OCC(C)=O)cc(NC(=O)c2ccco2)c1OC` the value was “inactive”; for `CC1CC(C)CN(CCCNC(=O)CCC(=O)N2CC(C)Oc3ccccc32)C1` (stereo unspecified), “inactive”; for `Clc1ccccc1C1=CC(c2ccco2)n2ncnc2N1` (stereo unspecified), “inactive”.
Regarding `COc1ccccc1NS(=O)(=O)c1cc(NC(=O)CCNC(C)=O)ccc1C`, the outcome was inactive.
For `Nc1ccc2nc(-c3ccccc3)cnc2c1` the value was “inactive”; for `CCCN1CCc2c(sc(NC(=O)C3CCN(S(=O)(=O)c4cccs4)CC3)c2C(N)=O)C1`, “inactive”.
